Screen size: about 39,000 compounds; about 3,300 (8.5%) were called active. The sample holds actives, similar compounds and a random draw of the others, so the mix is not that of the screen.
What follows are compounds tested on HepG2 (assay: cytotoxicity call (relative viability < 0.9)). Details: 10 µM.

| SMILES | cytotoxicity call |
| --- | --- |
| COc1ccc([Si](C)(C)[C@@H]2[C@@H](CC(=O)N(CCO)Cc3ccccc3)O[C@]3(C(=O)N(Cc4cccc(N5CCOC5=O)c4)c4ccccc43)[C@H]2C)cc1 | inactive |
| C[C@@H]1CCCCO[C@@H](CN(C)C(=O)Cc2ccccc2)[C@H](C)CN([C@H](C)CO)C(=O)c2cc(NC(=O)NC3CCCCC3)ccc2O1 | active |
| C[C@@H]1CN([C@H](C)CO)C(=O)Cc2cc(NC(=O)NC3CCCCC3)ccc2O[C@@H]1CN(C)Cc1ccc(Cl)c(Cl)c1 | active |
| CN(C)CCCNC(=O)C[C@@H]1CC[C@@H]2[C@@H](COc3ccc(NC(=O)c4ccccc4F)cc3C(=O)N2C)O1 | inactive |
| O=C(C[C@@H]1C=C[C@@H](NS(=O)(=O)c2ccccc2)[C@@H](CO)O1)NCc1ccncn1 | inactive |
| Cc1noc(C)c1NC(=O)N[C@H]1C=C[C@@H](CC(=O)NCCCN(C)C)O[C@H]1CO | inactive |
| C[C@@H]1CN([C@H](C)CO)C(=O)Cc2cc(NS(=O)(=O)c3ccc(F)cc3)ccc2O[C@@H]1CN(C)Cc1ccc(Cl)c(Cl)c1 | active |
| C[C@@H]1CN([C@@H](C)CO)C(=O)c2cc(NC(=O)Nc3ccc(C(F)(F)F)cc3)ccc2O[C@@H](C)CCCCO[C@H]1CN(C)Cc1ccncc1 | inactive |
| C[C@@H]1CCCCO[C@@H](CN(C)S(=O)(=O)c2ccc(Cl)cc2)[C@@H](C)CN([C@H](C)CO)C(=O)c2cc(NC(=O)CCC(F)(F)F)ccc2O1 | inactive |
| COc1ccc(COC[C@]23N=C4Sc5ccc([N+](=O)[O-])cc5C(=O)N4[C@H](c4ccccc4O2)[C@H]3CO[Si](C)(C)C(C)(C)C)cc1 | inactive |
| C[C@H]1CCCCO[C@H](CN(C)S(=O)(=O)c2cccs2)[C@@H](C)CN([C@@H](C)CO)C(=O)c2cc(NC(=O)Nc3ccc(F)cc3)ccc2O1 | inactive |
| C[C@@H]1CN([C@@H](C)CO)C(=O)c2cc(NC(=O)Nc3ccc(C(F)(F)F)cc3)ccc2O[C@@H](C)CCCCO[C@@H]1CN(C)Cc1ccncc1 | active |
| C[C@@H]1CN([C@H](C)CO)C(=O)Cc2cc(NS(=O)(=O)c3cn(C)cn3)ccc2O[C@H]1CN(C)C | inactive |
| COc1ccc(NC(=O)N(C)C[C@H]2OCCCC[C@H](C)Oc3ccc(NS(=O)(=O)c4ccc(Cl)cc4)cc3C(=O)N([C@@H](C)CO)C[C@@H]2C)cc1 | inactive |
| Cl.Cl.O=C1c2c(O)ccc(O)c2C(=O)c2c(NCCNCCO)ccc(NCCNCCO)c21 | active |
| COc1ccc(S(=O)(=O)N(C)C[C@H]2Oc3ccc(NS(=O)(=O)c4ccc(F)cc4)cc3CC(=O)N([C@@H](C)CO)C[C@H]2C)cc1 | inactive |
| C[C@@H]1CN([C@H](C)CO)C(=O)c2cc(-c3cncnc3)cnc2O[C@@H]1CN(C)C(=O)Nc1ccc2c(c1)OCO2 | inactive |
| NNc1ccc2c(N)[nH]nc2c1 | inactive |
| C[C@@H]1CN([C@H](C)CO)C(=O)c2cc(NC(=O)CCCCCC(=O)Nc3ccccc3N)ccc2O[C@H]1CN(C)Cc1ccc(-c2ccccc2)cc1 | active |
| N=C(N)N1CCc2ccccc2C1.O=S(=O)(O)O | inactive |
| C[C@H](CO)N1C[C@H](C)[C@H](CN(C)C(=O)Nc2cccc3ccccc23)Oc2ccc(NC(=O)Nc3cccc4ccccc34)cc2C1=O | active |
| Cc1ccc2nc(CN)cn2c1 | inactive |
| Cc1ccc(S(=O)(=O)N[C@H]2C=C[C@@H](CC(=O)NCCN3CCCCC3)O[C@@H]2CO)cc1 | inactive |
| COc1ccc([Si](C)(C)[C@H]2[C@H](CCO)O[C@@]3(C(=O)N(Cc4ccc(N5CCCCC5=O)cc4)c4ccccc43)[C@@H]2C)cc1 | inactive |

| SMILES | cytotoxicity call |
| --- | --- |
| C[C@@H]1CN([C@@H](C)CO)C(=O)c2cc(NC(=O)Cn3cnnn3)ccc2O[C@@H]1CN(C)Cc1ccc(Oc2ccccc2)cc1 | inactive |
| CN1CCN(C(=O)C[C@@H]2CC[C@H]3[C@@H](COC[C@@H](O)CN3C(=O)C3CC3)O2)CC1 | inactive |
| Cc1ccc(S(=O)(=O)N(C)C[C@@H]2OCCCC[C@@H](C)Oc3ccc(NC(=O)NC4CCCCC4)cc3C(=O)N([C@@H](C)CO)C[C@@H]2C)cc1 | inactive |
| C[C@@H]1CCCCO[C@H](CN(C)S(=O)(=O)c2cccs2)[C@H](C)CN([C@H](C)CO)C(=O)c2cc(NC(=O)NC3CCCCC3)ccc2O1 | inactive |
| Cc1ccc(S(=O)(=O)N(C)C[C@@H]2OCCCC[C@@H](C)Oc3ccc(NC(=O)Cc4ccccc4)cc3C(=O)N([C@@H](C)CO)C[C@@H]2C)cc1 | inactive |
| COc1ccc(NC(=O)N(C)C[C@H]2OCCCC[C@@H](C)Oc3ccc(NC(=O)Cc4ccccc4)cc3C(=O)N([C@@H](C)CO)C[C@H]2C)cc1 | inactive |
| Cc1sc(N)nc1-c1ccccc1 | inactive |
| C[C@@H]1CCCCO[C@@H](CN(C)CC2CC2)[C@H](C)CN([C@@H](C)CO)C(=O)c2cc(NC(=O)Nc3ccccc3)ccc2O1 | inactive |
| C[C@@H]1CCCCO[C@H](CN(C)Cc2ccc(Cl)c(Cl)c2)[C@H](C)CN([C@@H](C)CO)C(=O)c2cc(NC(=O)C3CCCCC3)ccc2O1 | inactive |
| C[C@@H]1CN([C@H](C)CO)C(=O)c2cc(NC(=O)CCC(F)(F)F)ccc2O[C@@H](C)CCCCO[C@H]1CN(C)S(=O)(=O)c1ccc(Cl)cc1 | active |
| Cc1ccc(S(=O)(=O)N(C)C[C@@H]2OCCCC[C@H](C)Oc3ccc(NC(=O)Cc4ccccc4)cc3C(=O)N([C@H](C)CO)C[C@H]2C)cc1 | inactive |
| C[C@H](CO)N1C[C@H](C)[C@H](CN(C)C(=O)Nc2ccc(F)cc2)OCCCC[C@H](C)Oc2ccc(NC(=O)C3CCC3)cc2C1=O | inactive |
| C[C@@H]1CCCCO[C@H](CN(C)C(=O)C2CCCCC2)[C@@H](C)CN([C@H](C)CO)C(=O)c2cc(NC(=O)Nc3ccc(F)cc3)ccc2O1 | inactive |
| COc1ccc2c(=O)cc(-c3ccccc3)oc2c1OC | inactive |
| Nc1ncnc2c1ncn2[C@@H]1O[C@H](CO)C[C@H]1O | inactive |
| OCC1OC(OC2C(O)C(CO)OC2(CO)OC2OC(CO)C(O)C(O)C2O)C(O)C(O)C1O (stereo not given) | inactive |
| O.O=C([O-])CC(O)(CC(=O)[O-])C(=O)[O-].[Li+].[Li+].[Li+] | inactive |
| COc1ccc(OCc2c(-c3ccccc3)nnn2CC(=O)NS(=O)(=O)c2cccc(C#N)c2)cc1 | inactive |
| C[C@H](CO)N1C[C@H](C)[C@H](CN(C)Cc2ccc(C(F)(F)F)cc2)OCCCC[C@H](C)Oc2ccc(NS(=O)(=O)c3cccs3)cc2C1=O | active |
| C[C@@H]1CCCCO[C@@H](CN(C)C(=O)Nc2ccccc2)[C@H](C)CN([C@H](C)CO)C(=O)c2cc(NC(=O)NC3CCCCC3)ccc2O1 | inactive |
| COc1ccc(NC(=O)O[C@H]2[C@H](OC(=O)Nc3ccccc3-c3ccccc3)[C@H](OC(=O)Nc3ccccc3-c3ccccc3)[C@@H](OC)O[C@@H]2CO)cc1 | inactive |
| C[C@@H]1CCCCO[C@@H](CN(C)C(=O)Nc2ccc(C(F)(F)F)cc2)[C@@H](C)CN([C@H](C)CO)C(=O)c2cc(N(C)C)ccc2O1 | inactive |
| C[C@H](CO)N1C[C@H](C)[C@H](CN(C)S(=O)(=O)c2ccc(Cl)cc2)Oc2ccc(NC(=O)Nc3cccc4ccccc34)cc2CC1=O | active |
| C[C@@H]1CN([C@H](C)CO)C(=O)c2cc(NC(=O)Nc3cccc4ccccc34)ccc2O[C@@H](C)CCCCO[C@@H]1CN(C)Cc1ccccc1 | inactive |

| SMILES | cytotoxicity call |
| --- | --- |
| C[C@@H]1CN([C@@H](C)CO)C(=O)Cc2cc(NC(=O)C3CC3)ccc2O[C@@H]1CN(C)S(=O)(=O)c1ccccc1 | inactive |
| COc1ccc(S(=O)(=O)N(C)C)cc1 | inactive |
| Cc1noc(C)c1S(=O)(=O)Nc1ccc2c(c1)C(=O)N([C@@H](C)CO)C[C@H](C)[C@H](CN(C)Cc1ccc(C(F)(F)F)cc1)OCCCC[C@@H](C)O2 | active |
| NNC(=O)CCCCC(=O)NO | active |
| CC(C)NC(=O)N(C)C[C@H]1Oc2ccc(NC(=O)Cn3cnnn3)cc2CC(=O)N([C@H](C)CO)C[C@H]1C | inactive |
| CS(=O)(=O)Nc1ccc2c(c1)[C@@H]1C[C@@H](CC(=O)NCc3ccc(-c4ccccc4)cc3)O[C@@H](CO)[C@@H]1O2 | inactive |
| C[C@@H]1CN([C@H](C)CO)C(=O)Cc2cc(NC(=O)Cc3cn(C)c4ccccc34)ccc2O[C@H]1CN(C)Cc1ccc(Oc2ccccc2)cc1 | inactive |
| C=CC[C@H](CC(=O)N(CCO)Cc1ccccc1)C(=O)NC[C@H](OC(=O)[C@@H](CC=C)Cc1ccc(F)cc1)c1ccccc1 | inactive |
| Cc1ccc(S(=O)(=O)Nc2ccc3c(c2)C(=O)N([C@H](C)CO)C[C@@H](C)[C@H](CN(C)C(=O)NC2CCCCC2)OCCCC[C@H](C)O3)cc1 | inactive |
| COc1ccc(S(=O)(=O)Nc2ccc3c(c2)C(=O)N([C@H](C)CO)C[C@@H](C)[C@@H](CN(C)C(=O)CCC(F)(F)F)OCCCC[C@@H](C)O3)cc1 | inactive |
| COC1C(C(=O)O)OC(C)C(O)C1O.COC1OC(C(=O)O)C(O)C(O)C1O (stereo not given) [ALGINIC ACID [Mol Wt ~200,000; monomers shown] ] | active |
| C[C@@H]1CCCCO[C@H](CN(C)Cc2ccccc2)[C@@H](C)CN([C@H](C)CO)C(=O)c2cc(NC(=O)c3ccccc3)ccc2O1 | inactive |
| C[C@@H]1CN([C@@H](C)CO)C(=O)c2cc(NC(=O)Cc3ccccc3)ccc2O[C@@H](C)CCCCO[C@@H]1CN(C)C(=O)C1CCCCC1 | inactive |
| O=C1CSC(=Nc2nccs2)N1 | inactive |
| CC(=O)OCC(=O)C1(O)CCC2C3CCC4=CC(=O)CCC4(C)C3C(O)CC21C (stereo not given) | inactive |
| C[C@H](CO)N1C[C@H](C)[C@H](CN(C)Cc2ccc(C(F)(F)F)cc2)Oc2ccc(NC(=O)Nc3ccc(F)cc3)cc2C1=O | inactive |
| COc1ccc2c3c([nH]c2c1)[C@@H](CO)N(C[C@]13CCN(CC1)C(=O)c1ccccc1F)C(=O)Nc1ccc(cc1)F | inactive |
| COc1ccc(S(=O)(=O)Nc2ccc3c(c2)C(=O)N([C@@H](C)CO)C[C@H](C)[C@@H](CN(C)CC2CCCCC2)OCCCC[C@H](C)O3)cc1 | inactive |
| O=C(/C=C/c1ccc(O)c(O)c1)O[C@@H]1[C@H](O)C[C@@](O)(C(=O)O)C[C@H]1OC(=O)/C=C/c1ccc(O)c(O)c1 | inactive |
| C[C@@H]1CCCCO[C@@H](CN(C)C(=O)Nc2cccc3ccccc23)[C@@H](C)CN([C@H](C)CO)C(=O)c2cc(NS(=O)(=O)c3ccccc3)ccc2O1 | inactive |
| COc1cccc(NC(=O)N[C@@H]2C=C[C@H](CC(=O)N3CCN(C)CC3)O[C@H]2CO)c1 | inactive |
| COc1ccc(S(=O)(=O)N[C@H]2CC[C@@H](CC(=O)N3CCC(Cc4ccccc4)CC3)O[C@@H]2CO)cc1 | inactive |

From the antibiotic and cytotoxicity screens of Wong et al. (2023)
